Compound activity: PubChem, The Scripps Research Institute Molecular Screening Center
Fam108B counter – Fam108B inhibition, counter-screen for RBBP9 inhibitors; 300,000 tested, 0.33% active; inhibition, % at 9.51 µM; recombinant Fam108B, FP-Rh probe fluorescence polarization;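 active means inhibition above the screen mean inhibition plus 3 SD, computed separately per campaign, cut at about 18% in these data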;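 further: inhibitors lower polarization as less probe binds the enzyme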
PME-1 inh – blocks human protein phosphatase methylesterase 1; recombinant PME-1, FP-Rh probe fluorescence polarization; Q9Y570; inhibition, % at 5.9 µM; 320,000 tested, 0.53% active; AID 2130;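 active means inhibition above the campaign mean of all compounds plus 3 SD, cut at about 26% in these data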;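 further: competitive labeling of PME-1 active site by serine hydrolase directed probe; 0% = PME-1 with DMSO and 100% = wells lacking PME-1 enzyme; inhibitors block probe labeling so polarization falls and inhibition rises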
Target sequence (Q9Y570 whole entry, looked up): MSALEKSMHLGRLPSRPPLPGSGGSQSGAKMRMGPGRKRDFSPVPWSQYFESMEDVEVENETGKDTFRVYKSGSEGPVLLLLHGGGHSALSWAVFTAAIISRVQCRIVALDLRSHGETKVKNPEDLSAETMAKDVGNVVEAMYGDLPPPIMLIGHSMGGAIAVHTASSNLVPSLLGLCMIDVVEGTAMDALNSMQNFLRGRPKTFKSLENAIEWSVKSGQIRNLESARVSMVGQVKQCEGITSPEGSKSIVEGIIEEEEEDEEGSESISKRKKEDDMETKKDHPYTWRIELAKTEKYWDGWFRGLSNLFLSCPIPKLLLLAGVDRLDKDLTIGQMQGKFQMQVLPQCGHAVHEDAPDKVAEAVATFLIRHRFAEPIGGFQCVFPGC
PAFAH1B2 FP inh – PAFAH1B2 (human) inhibition; inhibition, % at 3.39 µM; P68402; recombinant PAFAH1B2, FP-rhodamine activity probe, fluorescence polarization; 340,000 tested, 1.2% active;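 active means inhibition above the mean of all tested compounds plus 3 SD, cut at about 24% in these data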;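 further: 0% = enzyme with DMSO and 100% = wells lacking PAFAH1B2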
pPAFAH inh – inhibitors of human plasma PAF acetylhydrolase (pPAFAH). Q13093. recombinant pPAFAH, FP-rhodamine probe fluorescence polarization. inhibition, % at 3.39 µM. 330,000 tested, 1.5% active. AID 463082;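 active means inhibition above the mean inhibition across the screen plus 3 SD, cut at about 25% in these data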;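 further: inhibitors block binding of the rhodamine activity-based probe so polarization drops; 0% = enzyme with DMSO and 100% = wells lacking pPAFAH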
PAFAH2 FP inh – PAFAH2 (human) inhibition | Q99487 | recombinant PAFAH2, FP-rhodamine activity probe, fluorescence polarization | inhibition, % at 3.39 µM | 340,000 tested, 0.99% active | AID 492956;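 active means inhibition above the mean over all tested compounds plus 3 SD, cut at about 30% in these data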;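 further: inhibitors block probe labeling of enzyme so polarization drops; 0% = enzyme with DMSO and 100% = wells lacking PAFAH2 protein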
PAFAH1B3 inh – PAFAH1B3 (human) inhibition. Q15102. recombinant PAFAH1B3, FP-rhodamine probe, fluorescence polarization. inhibition, % at 3.39 µM. 340,000 tested, 0.28% active. AID 492972;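 active means inhibition above the screen-wide average of all tested compounds plus 3 SD, cut at about 25% in these data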;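 further: 0% = enzyme with DMSO only and 100% = wells lacking PAFAH1B3 protein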
Target sequence (Q15102 whole entry, looked up): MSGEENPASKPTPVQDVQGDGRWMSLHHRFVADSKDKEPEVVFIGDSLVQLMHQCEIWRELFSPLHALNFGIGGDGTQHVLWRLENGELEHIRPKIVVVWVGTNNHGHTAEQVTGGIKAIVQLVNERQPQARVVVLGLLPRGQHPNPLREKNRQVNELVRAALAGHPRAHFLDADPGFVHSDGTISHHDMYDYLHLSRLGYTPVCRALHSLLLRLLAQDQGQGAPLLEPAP
Starred values were filed as active, the others as inactive; x = no result given. Sampled rows, rich in hits. Any-hit rate of the full collection: about 2.8%.

SMILES	Fam108B counter	PME-1 inh	PAFAH1B2 FP inh	pPAFAH inh	PAFAH2 FP inh	PAFAH1B3 inh
COc1ccc(N2CCN(C(=O)C3CCCN(S(=O)(=O)c4ccc(C)cc4)C3)CC2)cc1 (stereo not drawn)	-3	5	12	-2	-6	-2
CCn1c(=O)c2c(nc(SCC(=O)NC3CCCC3)n2C)n(C)c1=O	1	1	5	6	-3	5
COC(=O)c1cc(NC(=O)Cc2cccs2)cc(C(=O)OC)c1	0	0	5	26*	9	11
COC(=O)c1ccccc1CSc1nsc(/C=C/N(C)C)c1C#N	3	5	4	28*	-1	6
Cc1ccc(OCCC(=O)OCC(=O)Nc2ccc(N3CCOCC3)cc2)cc1	0	-4	9	20	3	8
CC1CCN(S(=O)(=O)c2ccc(S(=O)(=O)NCC(=O)C(C)(C)C)cc2)CC1	-2	2	26*	2	-2	0
Cc1ccc(CCN2CC(C(=O)NCCN(C)C)CC2=O)cc1 (stereo not drawn)	-2	-1	12	2	15	16
O=S(=O)(NC(CO)Cc1ccccc1)c1ccc(Br)cc1F (stereo not drawn)	x	x	29*	x	1	3
O=C(NCCCN1CCOCC1)c1ccc(Sc2cccc(Cl)c2)c([N+](=O)[O-])c1	3	16	-1	32*	2	2
CC1(C)Oc2ccc3ccc(=O)oc3c2[C@@H](O)[C@@H]1O	x	1	0	-2	-12	2
O=C(CNc1cccc2ccccc12)N/N=C/C=C/c1ccco1	2	74*	7	10	6	11
Cc1ccc(C(=O)Nc2c(C)cc(C)c3cccnc23)cc1	-8	-8	4	0	0	6
O=C(c1ccc(CS(=O)Cc2ccc(Cl)cc2)o1)N1CCN(c2ccc(F)cc2)CC1 (stereo not drawn)	5	2	11	30*	1	3
O=c1[nH]c2c(s1)C(c1cccnc1)C1C3CCC(C3)C1S2 (stereo not drawn)	1	7	24	2	1	10
CCC(O)C1CCN(Cc2cn(Cc3ccccc3)nc2-c2cc3ccccc3o2)CC1 (stereo not drawn)	-2	3	0	28*	-7	5
CNS(=O)(=O)c1cccc(C(=O)OCC(=O)Nc2ccccc2F)c1	3	4	0	2	24	-1
C[C@H]1CN(S(=O)C(C)(C)C)[C@H](CCO)/C1=C\c1ccccc1 (stereo partly drawn)	x	x	2	x	3	13
Cc1nc(SCc2ccc(Br)cc2)[nH]c(=O)c1C	0	-1	74*	34*	-18	0
COc1cc(OC)c(NC(=O)CCNS(=O)(=O)c2ccc3c(c2)oc(=O)n3C)cc1Cl	-3	2	-3	25*	6	2
Nc1c(C(=O)OCC(=O)Nc2ccc(Cl)cc2[N+](=O)[O-])[nH]c(=O)[nH]c1=O	1	3	1	33*	-4	2
Cc1ccc(C(C)C)c(OCC(=O)NNCC(=O)Nc2cccc(F)c2)c1	x	x	25*	8	-3	5
COc1ccc(S(=O)(=O)N2CCOC2CNC(=O)C(=O)NCc2ccccn2)cc1C (stereo not drawn)	2	6	-3	3	3	-2
CCCc1cc(=O)oc2cc(C)cc(OCC(=O)N[C@@H](CSCc3ccccc3)C(=O)O)c12	-4	6	2	17	5	-3
COc1cc(/C=C2/C(=N)N3N=C(CC(=O)N4CCOCC4)SC3=NC2=O)ccc1OC(C)c1ccccc1 (stereo not drawn)	-3	-5	28*	9	0	-5
Cc1c(NC(=O)COC(=O)COc2ccc(Nc3ccccc3)cc2)c(=O)n(-c2ccccc2)n1C	2	6	-2	25*	4	-2
SMILES	Fam108B counter	PME-1 inh	PAFAH1B2 FP inh	pPAFAH inh	PAFAH2 FP inh	PAFAH1B3 inh
O=[N+]([O-])c1ccc(NN=Cc2cccc3ccccc23)nc1	x	x	2	x	4	1
Cc1ccc(NC(=O)C2Cc3ccccc3C(=O)O2)cc1 (stereo not drawn)	7	0	1	8	10	5
O=C1c2ccccc2C(=O)C12OC2c1cccc2ccccc12 (stereo not drawn)	1	3	16	5	19	65*
CCc1ccc2oc(=O)cc(CN(C)Cc3ccccc3)c2c1	2	0	38*	0	-9	3
O=C1N[C@@H](Cc2c[nH]c3ccccc23)COC(=O)[C@H](Cc2ccc(F)cc2)C/C=C\C[C@H]1CC(=O)N(CCO)Cc1ccccc1	x	x	10	2	3	6
O=C(N/N=C/c1c[nH]c2ccccc12)c1ccccc1	0	2	6	7	1	3
COC(=O)COc1cccc(NC(=O)C(c2ccccc2)c2ccccc2)c1	-1	0	8	-4	9	10
Cc1csc(=O)n1CC(=O)OCC(=O)Nc1cc(Cl)ccc1[N+](=O)[O-]	1	4	-2	-4	-3	1
Cc1ccccc1NC(=O)CSc1nc(O)cc(=O)n1C	-2	-2	4	3	4	10
COc1ccc(C(=O)NC(=S)Nc2ccc(N3CCOCC3)cc2)cc1Cl	-1	5	2	11	-3	7
COc1ccc(CNC(=O)Cn2nc(C)c3c(C)n(-c4ccc(C)cc4)nc3c2=O)cc1OC	1	-2	0	-1	4	-2
CC(=O)Nc1ccc(S(=O)(=O)NC(CSc2ccc(C(=O)O)cc2[N+](=O)[O-])C(=O)O)cc1 (stereo not drawn)	-1	-2	3	5	-7	7
COc1ccc(-n2c(-c3ccc(Cl)cc3)c[nH]c2=S)cc1	5	7	2	2	-4	3
N/C(=N\OC(=O)CCCN1C(=O)c2ccccc2C1=O)c1ccc(Br)cc1	5	-4	16	4	3	10
COc1ccc(OCC(=O)OCC(=O)Nc2cc(S(=O)(=O)N3CCOCC3)ccc2Cl)cc1	x	x	5	29*	3	9
CCCN(CCC)c1nc(Cl)nc(NCc2ccco2)n1	-4	9	-2	26*	0	8
O=C1CC(C(=O)N2CCc3ccccc32)CN1c1cccc(C(F)(F)F)c1 (stereo not drawn)	x	-2	-2	-1	-1	8
O=C(CN1CCN(C(=O)C2CC2)CC1)Nc1cc(C(F)(F)F)cc(C(F)(F)F)c1	x	2	3	4	-5	1
Cc1ccc(F)cc1NC(=O)CCNC(=O)c1ccc([N+](=O)[O-])cc1	-1	0	3	3	-7	-2
CC1(O)C(=O)C=C2C=C(c3ccc(C#N)cc3)OC=C2C1=O (stereo not drawn)	12	10	x	57*	x	x
Nc1ccc(CNC(=O)OCC2c3ccccc3-c3ccccc32)cc1	2	5	3	2	0	8
CS(=O)(=O)c1nc(-c2ccccc2)cc(C(F)(F)F)n1	-2	-3	-2	25*	-4	3
Cc1cccc(NC(=O)c2cccc(NS(=O)(=O)c3ccc(Cl)cc3)c2)c1	2	-10	14	2	-2	-5
Clc1ccccc1C1Nc2cccc3cccc(c23)N1	6	12	0	12	7	9
